The supplement of paper PMC10037445
Several values for one entry are separate records, joined by “and”; a condition that tells them apart may be missing. Equal values may be shown once. The full ranking holds about 2,900 compounds; the median of “NF-kB SEAP reporter activity, fold change vs agonist alone” is about 0.99, and the highest 2% start at about 2.6. For the sample, the highest values were picked, then their nearest neighbours and some compounds at random.

Assays:
RAW-Dual [1] = assay: NF-kB SEAP reporter activity, fold change vs agonist alone; cytotoxicity flag (confluency mask): not cytotoxic; higher = enhanced NF-kB activity
Outline: (§1)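 Library stock was pin-tooled at 50 nL into 384-well plates of RAW-Dual macrophages (50,000 cells/well, DMEM), followed 1 h later by a PRR agonist, and the cells were kept at 37 °C, 5% CO2. Supernatant collected after 20 hours was read for IRF by QuantiLuc luminescence and for NF-κB by QuantiBlue absorbance at 620 nm. Reporter activity is fold change over agonist-alone wells, and a well counted as cytotoxic when its IncuCyte confluency was below 70% of agonist controls in both mask sets.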

RAW-Dual [2] = assay: NF-kB SEAP reporter activity, fold change vs agonist alone; higher = enhanced NF-kB activity
Outline: as §1

RAW-Dual [3] = assay: NF-kB SEAP reporter activity, fold change vs agonist alone; cytotoxicity flag (confluency mask): cytotoxic (confluency <70% of control); higher = enhanced NF-kB activity
Outline: as §1

[4] = agonist: ODN 1826 (TLR9) 0.5 ug/mL
[5] = agonist: Pam2CSK4 (TLR2/6) 0.1 ug/mL
[6] = agonist: Pam3CSK4 (TLR2/1) 0.1 ug/mL
[7] = library stock concentration (final ~1000-fold dilution): 10 mM, cytotoxicity flag (confluency mask): not cytotoxic, agonist: Imiquimod (TLR7) […]
[8] = library stock concentration (final ~1000-fold dilution): 10 mM, cytotoxicity flag (confluency mask): not cytotoxic, agonist: MPLA (TLR4) […]
[9] = library stock concentration (final ~1000-fold dilution): 10 mM, cytotoxicity flag (confluency mask): cytotoxic (confluency <70% of control), agonist: Imiquimod (TLR7) […]
[10] = library stock concentration (final ~1000-fold dilution): 10 mM, cytotoxicity flag (confluency mask): cytotoxic (confluency <70% of control), agonist: MPLA (TLR4) […]

With `CC(C)NCC(C(=O)N1CCN(c2ncnc3c2C(C)CC3O)CC1)c1ccc(Cl)cc1` (centres undefined) (library stock concentration (final ~1000-fold dilution): 10 mM) the “NF-kB SEAP reporter activity” value (RAW-Dual [1]; agonist: LPS (TLR4) 0.1 ug/mL) was 0.942, the “NF-kB SEAP reporter activity” value (RAW-Dual [1]; [4]) was 0.996 and the “NF-kB SEAP reporter activity” value (RAW-Dual [1]; [5]) was 1.15. For the same compound, the “NF-kB SEAP reporter activity” value (RAW-Dual [1]; [6]) was 1.11.
For `CC(C)NCC(C(=O)N1CCN(c2ncnc3c2C(C)CC3O)CC1)c1ccc(Cl)cc1` (centres undefined), the “NF-kB SEAP reporter activity” value (RAW-Dual [2]; [7]) was 1.27 and the “NF-kB SEAP reporter activity” value (RAW-Dual [2]; [8]) was 1.13.
In the case of `C=CC(=O)N1CCCC(n2nc(-c3ccc(Oc4ccccc4)cc3)c(C(N)=O)c2N)C1` (centres undefined), the “NF-kB SEAP reporter activity” value (RAW-Dual [2]; [7]) is reported as 0.67 and the “NF-kB SEAP reporter activity” value (RAW-Dual [2]; [8]) is reported as 0.637.
`C=CC(=O)N1CCCC(n2nc(-c3ccc(Oc4ccccc4)cc3)c(C(N)=O)c2N)C1` (centres undefined) (library stock concentration (final ~1000-fold dilution): 10 mM) was tested, and the “NF-kB SEAP reporter activity” value (RAW-Dual [1]; agonist: LPS (TLR4) 0.1 ug/mL) was 0.404, the “NF-kB SEAP reporter activity” value (RAW-Dual [1]; [4]) was 0.546 and the “NF-kB SEAP reporter activity” value (RAW-Dual [1]; [5]) was 0.224. For the same compound, the “NF-kB SEAP reporter activity” value (RAW-Dual [1]; [6]) was 0.272.
In the case of `Cl.NC(=O)c1cnc(NC2CCCCC2N)nc1Nc1cccc(-n2nccn2)c1` (centres undefined), the “NF-kB SEAP reporter activity” value (RAW-Dual [2]; [9]) is reported as 0.258 and the “NF-kB SEAP reporter activity” value (RAW-Dual [2]; [10]) is reported as 0.336.
With `Cl.NC(=O)c1cnc(NC2CCCCC2N)nc1Nc1cccc(-n2nccn2)c1` (centres undefined) (library stock concentration (final ~1000-fold dilution): 10 mM) the “NF-kB SEAP reporter activity” value (RAW-Dual [3]; agonist: LPS (TLR4) 0.1 ug/mL) was 0.377, the “NF-kB SEAP reporter activity” value (RAW-Dual [3]; [4]) was 0.204 and the “NF-kB SEAP reporter activity” value (RAW-Dual [3]; [5]) was 0.315. The “NF-kB SEAP reporter activity” value (RAW-Dual [3]; [6]) was 0.248.
In the case of `OCc1c[nH]c2ccccc12`, the “NF-kB SEAP reporter activity” value (RAW-Dual [2]; [8]) is reported as 1.03.
`OCc1c[nH]c2ccccc12` (library stock concentration (final ~1000-fold dilution): 10 mM) was tested, and the “NF-kB SEAP reporter activity” value (RAW-Dual [1]; agonist: LPS (TLR4) 0.1 ug/mL) was 1.1 and 1.21, the “NF-kB SEAP reporter activity” value (RAW-Dual [1]; [4]) was 0.998 and 1.05 and the “NF-kB SEAP reporter activity” value (RAW-Dual [1]; [5]) was 1.03 and 1. The “NF-kB SEAP reporter activity” value (RAW-Dual [1]; [6]) was 1.29 and 1.17.
In the case of `O=C(/C=C/c1ccc(CN(CCO)CCc2c[nH]c3ccccc23)cc1)NO` (library stock concentration (final ~1000-fold dilution): 10 mM), the “NF-kB SEAP reporter activity” value (RAW-Dual [3]; agonist: LPS (TLR4) 0.1 ug/mL) is reported as 5.57, the “NF-kB SEAP reporter activity” value (RAW-Dual [3]; [4]) is reported as 1.51 and the “NF-kB SEAP reporter activity” value (RAW-Dual [3]; [5]) is reported as 1.46. For the same compound, the “NF-kB SEAP reporter activity” value (RAW-Dual [3]; [6]) was 1.68.
In the case of `O=C(O)CCc1c[nH]c2ccccc12`, the “NF-kB SEAP reporter activity” value (RAW-Dual [2]; [7]) is reported as 0.934 and the “NF-kB SEAP reporter activity” value (RAW-Dual [2]; [8]) is reported as 0.964.
For `O=C(O)CCc1c[nH]c2ccccc12` (library stock concentration (final ~1000-fold dilution): 10 mM), the “NF-kB SEAP reporter activity” value (RAW-Dual [1]; agonist: LPS (TLR4) 0.1 ug/mL) was 1.08, the “NF-kB SEAP reporter activity” value (RAW-Dual [1]; [4]) was 1.06 and the “NF-kB SEAP reporter activity” value (RAW-Dual [1]; [5]) was 1.03. For the same compound, the “NF-kB SEAP reporter activity” value (RAW-Dual [1]; [6]) was 0.898.
With `O=C(/C=C/c1ccc(CN(CCO)CCc2c[nH]c3ccccc23)cc1)NO` the “NF-kB SEAP reporter activity” value (RAW-Dual [2]; [9]) was 2.64 and the “NF-kB SEAP reporter activity” value (RAW-Dual [2]; [10]) was 2.71.
In the case of `CCOC1OC(=O)CC1NC(=O)C1CCCN1C(=O)C(NC(=O)c1ccc(N)c(Cl)c1)C(C)(C)C` (centres undefined), the “NF-kB SEAP reporter activity” value (RAW-Dual [2]; [7]) is reported as 0.911 and the “NF-kB SEAP reporter activity” value (RAW-Dual [2]; [8]) is reported as 0.995.
`CCOC1OC(=O)CC1NC(=O)C1CCCN1C(=O)C(NC(=O)c1ccc(N)c(Cl)c1)C(C)(C)C` (centres undefined) (library stock concentration (final ~1000-fold dilution): 10 mM) was tested, and the “NF-kB SEAP reporter activity” value (RAW-Dual [1]; agonist: LPS (TLR4) 0.1 ug/mL) was 0.973, the “NF-kB SEAP reporter activity” value (RAW-Dual [1]; [4]) was 1 and the “NF-kB SEAP reporter activity” value (RAW-Dual [1]; [5]) was 1. For the same compound, the “NF-kB SEAP reporter activity” value (RAW-Dual [1]; [6]) was 0.976.
With `N#CC1CC2CC2N1C(=O)C(N)C12CC3CC(CC(O)(C3)C1)C2` (centres undefined) (library stock concentration (final ~1000-fold dilution): 10 mM) the “NF-kB SEAP reporter activity” value (RAW-Dual [1]; agonist: LPS (TLR4) 0.1 ug/mL) was 1.1, the “NF-kB SEAP reporter activity” value (RAW-Dual [1]; [4]) was 0.964 and the “NF-kB SEAP reporter activity” value (RAW-Dual [1]; [5]) was 0.892. For the same compound, the “NF-kB SEAP reporter activity” value (RAW-Dual [1]; [6]) was 1.05.
`N#CC1CC2CC2N1C(=O)C(N)C12CC3CC(CC(O)(C3)C1)C2` (centres undefined) was tested, and the “NF-kB SEAP reporter activity” value (RAW-Dual [2]; [7]) was 0.914 and the “NF-kB SEAP reporter activity” value (RAW-Dual [2]; [8]) was 0.875.
With `CCn1c(-c2nonc2N)nc2c(C#CC(C)(C)O)ncc(OCC3CCCNC3)c21` (centres undefined) the “NF-kB SEAP reporter activity” value (RAW-Dual [2]; [7]) was 1.87 and the “NF-kB SEAP reporter activity” value (RAW-Dual [2]; [8]) was 1.95.
For `CCn1c(-c2nonc2N)nc2c(C#CC(C)(C)O)ncc(OCC3CCCNC3)c21` (centres undefined) (library stock concentration (final ~1000-fold dilution): 10 mM), the “NF-kB SEAP reporter activity” value (RAW-Dual [1]; agonist: LPS (TLR4) 0.1 ug/mL) was 1.91, the “NF-kB SEAP reporter activity” value (RAW-Dual [1]; [4]) was 0.943 and the “NF-kB SEAP reporter activity” value (RAW-Dual [1]; [5]) was 1.73. For the same compound, the “NF-kB SEAP reporter activity” value (RAW-Dual [1]; [6]) was 1.89.
With `CC(C)Cc1ccc(C(C)C(=O)O)cc1.NCCCCC(N)C(=O)O` (centres undefined) the “NF-kB SEAP reporter activity” value (RAW-Dual [2]; library stock concentration (final ~1000-fold dilution): 10 mM water, cytotoxicity flag (confluency mask): not cytotoxic, agonist: Imiquimod (TLR7) […]) was 0.969 and the “NF-kB SEAP reporter activity” value (RAW-Dual [2]; library stock concentration (final ~1000-fold dilution): 10 mM water, cytotoxicity flag (confluency mask): not cytotoxic, agonist: MPLA (TLR4) […]) was 1.08.
`CC(C)Cc1ccc(C(C)C(=O)O)cc1.NCCCCC(N)C(=O)O` (centres undefined) (library stock concentration (final ~1000-fold dilution): 10 mM water) was tested, and the “NF-kB SEAP reporter activity” value (RAW-Dual [1]; agonist: LPS (TLR4) 0.1 ug/mL) was 1.42, the “NF-kB SEAP reporter activity” value (RAW-Dual [1]; [4]) was 1.2 and the “NF-kB SEAP reporter activity” value (RAW-Dual [1]; [5]) was 1.54. The “NF-kB SEAP reporter activity” value (RAW-Dual [1]; [6]) was 1.39.
In the case of `CCCCc1nc2cc(/C=C/C(=O)NO)ccc2n1CCN(CC)CC`, the “NF-kB SEAP reporter activity” value (RAW-Dual [2]; [9]) is reported as 2.43 and the “NF-kB SEAP reporter activity” value (RAW-Dual [2]; [10]) is reported as 2.67.
In the case of `CCCCc1nc(-c2ccc(OCCCN(CC)CC)cc2)cn1-c1ccc(Oc2ccc(Cl)cc2)cc1` (library stock concentration (final ~1000-fold dilution): 10 mM), the “NF-kB SEAP reporter activity” value (RAW-Dual [3]; agonist: LPS (TLR4) 0.1 ug/mL) is reported as 0.281, the “NF-kB SEAP reporter activity” value (RAW-Dual [3]; [4]) is reported as 0.683 and the “NF-kB SEAP reporter activity” value (RAW-Dual [3]; [5]) is reported as 0.225. For the same compound, the “NF-kB SEAP reporter activity” value (RAW-Dual [3]; [6]) was 0.192.
`CCCCc1nc(-c2ccc(OCCCN(CC)CC)cc2)cn1-c1ccc(Oc2ccc(Cl)cc2)cc1` was tested, and the “NF-kB SEAP reporter activity” value (RAW-Dual [2]; [9]) was 1.53 and the “NF-kB SEAP reporter activity” value (RAW-Dual [2]; [10]) was 1.02.
`CCCCc1nc2cc(/C=C/C(=O)NO)ccc2n1CCN(CC)CC` (library stock concentration (final ~1000-fold dilution): 10 mM) was tested, and the “NF-kB SEAP reporter activity” value (RAW-Dual [3]; agonist: LPS (TLR4) 0.1 ug/mL) was 4.93, the “NF-kB SEAP reporter activity” value (RAW-Dual [3]; [4]) was 1.54 and the “NF-kB SEAP reporter activity” value (RAW-Dual [3]; [5]) was 0.93. For the same compound, the “NF-kB SEAP reporter activity” value (RAW-Dual [3]; [6]) was 1.99.
With `CN1C2CCC1CC(OC(c1ccccc1)c1ccccc1)C2.CS(=O)(=O)O` (centres undefined) (library stock concentration (final ~1000-fold dilution): 10 mM) the “NF-kB SEAP reporter activity” value (RAW-Dual [1]; agonist: LPS (TLR4) 0.1 ug/mL) was 1.24, the “NF-kB SEAP reporter activity” value (RAW-Dual [1]; [4]) was 0.721 and the “NF-kB SEAP reporter activity” value (RAW-Dual [1]; [5]) was 0.896. For the same compound, the “NF-kB SEAP reporter activity” value (RAW-Dual [1]; [6]) was 1.02.
With `CN1C2CCC1CC(OC(c1ccccc1)c1ccccc1)C2.CS(=O)(=O)O` (centres undefined) the “NF-kB SEAP reporter activity” value (RAW-Dual [2]; [7]) was 1.89 and the “NF-kB SEAP reporter activity” value (RAW-Dual [2]; [8]) was 1.29.
In the case of `CC(NC(=O)CCC(F)(F)F)C(=O)NC1C(=O)N(CCO)c2ncccc2-c2ccccc21` (centres undefined), the “NF-kB SEAP reporter activity” value (RAW-Dual [2]; [7]) is reported as 0.822 and the “NF-kB SEAP reporter activity” value (RAW-Dual [2]; [8]) is reported as 1.06.
